Results published in PubChem BioAssay.
Calls of active or inactive are those of the source.

Assays:
[1] = small molecules captured by biotinylated probe aFSTL3 – biochemical, small-molecule microarray, fluorescence 635/667, stem cell growth factor project, primary screen (AID 1064); details: higher = more signal;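 further: measures binding of the biotinylated anti-FSTL3 antibody to printed compounds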
[2] = binders from COS7 lysate, DM2A8 probe, primary screen, torsin A project, cell lysate, small-molecule microarray, fluorescence 635/667 (AID 1065); details: higher = more signal, COS7 lysate expressing mutant human TOR1A
[3] = small molecules captured by biotinylated probe aFGF2 – biochemical, small-molecule microarray, fluorescence 635/667, stem cell growth factor project, primary screen (AID 1067); details: higher = more signal;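 further: measures binding of biotinylated aFGF2 protein to printed compounds on slides; z-score merges feature fluorescence and signal-to-noise across triplicate slides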
[4] = small molecules captured by biotinylated probe aFGF10 – biochemical, small-molecule microarray, fluorescence 635/667, stem cell growth factor project, primary screen (AID 1071); details: higher = more signal;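 further: score merges 667 nm spot intensity and signal to noise from triplicate slides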
[5] = target: Neurogenic locus notch homolog protein 2 (Homo sapiens) (UniProt Q04721); assay: small molecules binding Notch2 protein – biochemical, small-molecule microarray, 635 nm fluorescence, stem cell growth factors, primary screen (AID 1073); details: higher = more signal
[6] = target: Pro-neuregulin-1, membrane-bound isoform (Homo sapiens) (UniProt Q02297); assay: small molecules binding neuregulin-1 protein – biochemical, small-molecule microarray, fluorescence 635/667, psychiatric disease protein project, primary screen (AID 1075); details: NRG1 binding, 635 nm fluorescence, higher = more signal;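 further: score combines 667 nm spot fluorescence with signal to noise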
[7] = system: Neuregulin-1 EGF-like domain; assay: small molecules binding NRG1 EGF domain – biochemical, small-molecule microarray, 635 nm fluorescence, primary screen (AID 1081); details: higher = more signal;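 further: binding of the protein to compounds printed on small-molecule microarray slides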
[8] = FRG1 expression reporter modulators in myotubes – cell-based, C2C12 myotubes, firefly/Renilla luciferase, luminescence, FRG1 inhibition for FSHD, primary screen (AID 1084); details: FRG1 promoter luciferase, higher = more signal, called active from +8 up or from −8 down
[9] = small molecules captured by biotinylated probe aFST – biochemical, small-molecule microarray, fluorescence 635/667, stem cell growth factor project, primary screen (AID 1086); details: higher = more signal;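 further: score merges 667 nm fluorescence with signal-to-noise of each printed compound spot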
[10] = binders of probe aHhip on microarray, primary screen, stem cell growth factor project, biochemical, small-molecule microarray, fluorescence 635/667 (AID 1087); details: higher = more signal;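 further: score merges spot fluorescence at 667nm with spot signal to noise ratio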

Neurogenic locus notch homolog protein 2 (Homo sapiens), sequence (Q04721 whole entry, looked up, canonical isoform): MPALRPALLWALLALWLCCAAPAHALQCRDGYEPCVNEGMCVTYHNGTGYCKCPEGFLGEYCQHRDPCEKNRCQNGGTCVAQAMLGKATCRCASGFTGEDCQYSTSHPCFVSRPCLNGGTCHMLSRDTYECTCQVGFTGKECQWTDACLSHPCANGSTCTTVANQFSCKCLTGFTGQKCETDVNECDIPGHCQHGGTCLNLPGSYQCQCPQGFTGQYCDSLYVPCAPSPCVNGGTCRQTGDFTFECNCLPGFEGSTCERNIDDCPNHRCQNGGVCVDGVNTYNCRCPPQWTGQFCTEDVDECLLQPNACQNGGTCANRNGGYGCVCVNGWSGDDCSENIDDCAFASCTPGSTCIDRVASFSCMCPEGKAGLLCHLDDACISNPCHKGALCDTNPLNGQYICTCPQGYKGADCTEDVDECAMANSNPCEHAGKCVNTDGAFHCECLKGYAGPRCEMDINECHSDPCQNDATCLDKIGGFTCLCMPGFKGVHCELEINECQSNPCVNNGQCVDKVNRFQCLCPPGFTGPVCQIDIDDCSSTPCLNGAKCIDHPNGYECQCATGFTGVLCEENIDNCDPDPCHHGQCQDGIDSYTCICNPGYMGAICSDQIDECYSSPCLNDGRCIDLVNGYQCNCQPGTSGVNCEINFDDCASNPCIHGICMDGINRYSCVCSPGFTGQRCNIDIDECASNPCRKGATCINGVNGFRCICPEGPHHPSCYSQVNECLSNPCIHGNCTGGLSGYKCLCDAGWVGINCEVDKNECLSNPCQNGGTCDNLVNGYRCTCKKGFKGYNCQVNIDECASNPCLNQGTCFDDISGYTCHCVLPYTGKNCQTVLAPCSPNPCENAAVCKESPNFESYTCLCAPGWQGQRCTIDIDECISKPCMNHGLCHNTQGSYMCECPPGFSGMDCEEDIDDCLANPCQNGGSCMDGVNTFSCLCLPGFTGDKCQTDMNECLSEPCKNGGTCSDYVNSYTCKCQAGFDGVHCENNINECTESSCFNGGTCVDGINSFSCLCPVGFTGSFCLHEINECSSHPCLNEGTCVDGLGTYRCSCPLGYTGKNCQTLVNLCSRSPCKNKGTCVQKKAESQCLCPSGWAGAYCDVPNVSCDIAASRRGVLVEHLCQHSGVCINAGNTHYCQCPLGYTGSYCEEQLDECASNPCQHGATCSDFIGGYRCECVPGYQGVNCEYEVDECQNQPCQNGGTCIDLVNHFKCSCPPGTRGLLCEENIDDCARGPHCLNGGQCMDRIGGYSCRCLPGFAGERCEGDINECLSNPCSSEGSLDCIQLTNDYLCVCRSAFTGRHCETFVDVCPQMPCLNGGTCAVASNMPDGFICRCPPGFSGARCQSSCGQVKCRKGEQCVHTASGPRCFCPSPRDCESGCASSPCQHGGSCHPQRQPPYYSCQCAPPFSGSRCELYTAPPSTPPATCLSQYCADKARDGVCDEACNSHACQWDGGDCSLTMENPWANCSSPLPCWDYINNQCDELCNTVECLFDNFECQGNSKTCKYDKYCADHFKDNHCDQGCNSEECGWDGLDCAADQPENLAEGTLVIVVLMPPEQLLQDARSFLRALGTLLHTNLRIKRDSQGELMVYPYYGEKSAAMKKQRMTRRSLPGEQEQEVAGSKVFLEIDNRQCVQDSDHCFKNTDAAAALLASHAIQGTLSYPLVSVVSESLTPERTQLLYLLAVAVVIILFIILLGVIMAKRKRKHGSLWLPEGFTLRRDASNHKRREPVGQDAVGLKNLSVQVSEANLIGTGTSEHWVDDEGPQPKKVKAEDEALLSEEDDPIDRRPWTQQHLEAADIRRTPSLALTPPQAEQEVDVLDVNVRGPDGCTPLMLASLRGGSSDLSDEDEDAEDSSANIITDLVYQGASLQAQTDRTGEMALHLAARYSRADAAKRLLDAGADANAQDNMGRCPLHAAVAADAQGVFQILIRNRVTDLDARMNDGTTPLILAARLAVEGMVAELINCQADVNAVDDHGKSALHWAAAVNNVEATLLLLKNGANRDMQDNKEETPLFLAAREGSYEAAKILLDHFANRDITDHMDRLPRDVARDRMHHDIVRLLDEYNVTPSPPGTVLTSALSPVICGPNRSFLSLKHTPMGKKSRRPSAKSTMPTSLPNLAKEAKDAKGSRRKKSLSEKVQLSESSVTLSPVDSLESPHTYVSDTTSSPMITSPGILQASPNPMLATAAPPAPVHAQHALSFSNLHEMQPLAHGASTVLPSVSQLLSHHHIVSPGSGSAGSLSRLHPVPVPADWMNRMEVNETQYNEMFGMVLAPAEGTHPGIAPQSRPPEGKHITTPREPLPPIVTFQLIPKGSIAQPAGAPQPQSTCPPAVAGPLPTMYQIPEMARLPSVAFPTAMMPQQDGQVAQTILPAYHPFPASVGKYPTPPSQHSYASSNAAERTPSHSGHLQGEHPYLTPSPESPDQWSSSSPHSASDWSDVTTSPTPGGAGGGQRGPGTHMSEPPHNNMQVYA
Pro-neuregulin-1, membrane-bound isoform (Homo sapiens), sequence (Q02297 whole entry, looked up, the tested form may be a part, canonical isoform): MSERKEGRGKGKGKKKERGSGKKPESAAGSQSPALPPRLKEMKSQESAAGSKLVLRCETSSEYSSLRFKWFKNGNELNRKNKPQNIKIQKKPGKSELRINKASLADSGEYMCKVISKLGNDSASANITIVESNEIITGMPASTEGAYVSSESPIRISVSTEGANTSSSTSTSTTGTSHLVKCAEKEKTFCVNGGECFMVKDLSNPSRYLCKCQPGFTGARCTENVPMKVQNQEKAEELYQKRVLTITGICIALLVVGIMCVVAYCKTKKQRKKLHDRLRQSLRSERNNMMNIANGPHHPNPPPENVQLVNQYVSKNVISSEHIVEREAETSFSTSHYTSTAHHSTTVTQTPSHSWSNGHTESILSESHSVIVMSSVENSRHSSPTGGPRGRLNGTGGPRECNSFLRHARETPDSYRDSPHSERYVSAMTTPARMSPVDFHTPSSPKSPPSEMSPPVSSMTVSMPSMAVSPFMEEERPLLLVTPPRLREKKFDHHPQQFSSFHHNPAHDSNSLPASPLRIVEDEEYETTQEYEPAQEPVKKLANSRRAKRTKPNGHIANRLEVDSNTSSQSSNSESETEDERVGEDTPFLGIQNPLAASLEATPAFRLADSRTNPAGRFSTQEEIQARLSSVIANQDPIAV

SMILES	composite z-score [1]	composite z-score [2]	composite z-score [3]	composite z-score [4]	composite z-score [5]	composite z-score [6]	composite z-score [7]	z-score [8]	composite z-score [9]	composite z-score [10]
CCC(CC)C(O)C1C=CC2C(=O)N(c3ccccc3)C(=O)C2N1Nc1ccc(C#N)cc1 (stereo not given)	1.07	0.693	0.326	0.884	1.64	1.77	1.29	-1.02 (inactive)	1.22	-0.271
CN(C)CCCCCCNC(=O)[C@H]1C[C@H]2C(=O)N[C@@H](CCCCN)C(=O)N2[C@H]1c1ccc(O)cc1	3.42	2.29	0.762	1.14	1.27	2.51	1.5	0.369 (inactive)	3.49	1.84
CS(=O)(=O)CCOC(=O)C1=CC(c2ccc(CO)cc2)=CC(C2CC2)N(Cc2cc3c(cc2Br)OCO3)C=C1C(=O)OCCS(C)(=O)=O (stereo not given)	-0.232	0.28	-0.0266	0.959	1.13	1.78	1.27	-2.1 (inactive)	0.566	0.245
COCCCNC(=O)[C@@]1(C)c2ccccc2C(=O)N(Cc2cc(C(F)(F)F)cc(C(F)(F)F)c2)[C@H]1c1ccc(CO)cc1	0.472	-1.39	-0.103	-0.635	-0.664	1.59	0.738	-1.29 (inactive)	-0.0412	-0.134
COc1cc(CO)ccc1OC(C)=O	-0.651	0.336	-0.0279	0.28	0.382	0.34	0.707	-0.847 (inactive)	0.195	0.122
COCCOC(=O)N1C(=O)[C@@]2(c3cc(C#CC4(O)CCCCCC4)ccc31)[C@H](C(=O)N1CCCCCCC1)[C@H]1C(=O)O[C@H](c3ccccc3)[C@H](c3ccccc3)N1[C@@H]2c1ccccc1OCCO	2.49	0.859	0.249	0.298	1.25	1.17	1.28	0.25 (inactive)	2.2	1.04
Cc1ccc(F)cc1S(=O)(=O)N[C@@H]1CCN(Cc2ccc(-c3ccccc3)cc2)C1	0.111	0.504	-0.0894	1.04	0.332	0.0558	1.07	-1.72 (inactive)	0.204	0.107
CC(C)N1CC=CC23O[C@@H]4C=CCOC(=O)[C@@H]4[C@H]2C(=O)N(CCO)[C@@H]3C1=O (stereo not given in full)	0.283	-1.72	-0.187	-0.484	-1.11	0.247	1.02	0.188 (inactive)	-0.634	-0.397
CCN(CC)c1ccc(N2CC=CC34O[C@@H]5/C=C\CCCOC(=O)C5[C@H]3C(=O)N(C(CO)C(C)C)[C@@H]4C2=O)cc1 (stereo not given in full)	0.0964	-1.2	-0.159	-0.381	-0.686	1.78	0.897	0.455 (inactive)	-0.406	0.0142
CC(C)(C)N1CC=CC23O[C@@H]4/C=C\CCCOC(=O)C4[C@H]2C(=O)N(CCO)[C@@H]3C1=O (stereo not given in full)	0.29	-1.05	-0.045	0.588	-0.931	0.208	0.938	0.911 (inactive)	-0.681	-0.236
CCOC(=O)C[C@H]1[C@H](OC(=O)Cc2ccc3c(c2)OCO3)[C@@H](NC(=O)c2ccc(-c3ccccc3)cc2)c2cc(OCCCO)ccc2N1C(=O)c1ccccc1	-0.386	-0.0093	-0.0144	0.585	0.537	0.371	0.797	-3.42 (inactive)	0.239	-0.374
CC(=CC1CCCCC1)[C@@H](NC(=O)c1ccc(C(F)(F)F)cc1)c1ccc(-c2ccccc2)cc1	0.21	-0.259	0.0083	-0.0821	0.0836	1.02	-0.54	0.235 (inactive)	0.112	0.57
C=C(COC)/C(=C/C[C@H](OC(=O)c1ccncc1)c1cccc(OCCO)c1)c1cc(C(=O)OC)ccc1OC	-0.282	0.635	-0.116	0.783	0.0724	0.555	1.27	-0.889 (inactive)	-0.0832	0.0505
O=C1C2C=CC(C(O)c3ccc(-c4ccccc4)s3)N(n3cnnc3)C2C(=O)N1Cc1ccccc1 (stereo not given)	0.0626	-0.0982	-0.083	-0.0152	0.207	0.802	1.04	0.545 (inactive)	0.415	-0.0645
COC(=O)c1ccc(OC)c(/C=C\CC(OC(C)=O)c2ccccc2)c1 (stereo not given)	0.428	-0.284	-0.138	0.229	1.2	0.993	0.971	-1.21 (inactive)	-0.405	0.206
COC(=O)[C@@]1(Cc2ccccc2)[C@H]2c3cc(C(=O)N(C)C)n(Cc4c(-c5ccccc5)noc4C)c3C[C@H]2CN1C(=O)c1ccccc1	0.948	-0.287	0.308	0.346	1.66	1.81	1.24	1.6 (inactive)	1.41	0.162
COc1ccccc1CN1C(=O)c2ccccc2[C@@H](C(=O)NCCN2CCOCC2)[C@@H]1c1ccc(CO)cc1	0.109	-0.267	-0.0999	0.539	0.159	1.01	1.47	-2.69 (inactive)	-0.2	-0.169
[N-]=[N+]=NCc1ccccc1C[C@]1(C(=O)NCCN2CCOCC2)N=C(c2ccc(OCCCO)cc2)O[C@H]1c1ccccc1N=[N+]=[N-]	0.446	0.57	0.0618	0.855	1.57	1.6	1.29	-0.653 (inactive)	1.25	-0.236
COc1cc2c(cc1OC)CN(C(=O)[C@@H]1[C@H]3C(=O)O[C@H](c4ccccc4)[C@H](c4ccccc4)N3[C@H](c3ccccc3OCCO)[C@@]13C(=O)Nc1ccc(C#CCNC(N)=O)cc13)CC2	0.309	0.586	0.0564	0.837	0.936	0.852	1.07	0.297 (inactive)	0.237	-0.074
CCCC[C@@H]1C[C@H]1[C@@H](NC(=O)c1ccc(-c2ccccc2)cc1)c1ccc(-c2ccccc2)cc1	-0.129	0.0257	0.702	0.711	0.286	0.0352	0.217	-1.11 (inactive)	0.0469	0.107
[N-]=[N+]=NCc1ccccc1[C@@H]1OC(c2ccc(OCCCO)cc2)=N[C@]1(Cc1ccccc1N=[N+]=[N-])C(=O)NCc1ccccc1	-0.253	0.485	-0.0287	0.272	1.15	0.612	1.05	-1.66 (inactive)	0.221	-0.113
COc1ccc(CCNC(=O)[C@@H]2c3ccccc3C(=O)N(Cc3ccc(OC(F)(F)F)cc3)[C@H]2c2ccc(CO)cc2)cc1	0.111	0.321	-0.0937	0.252	0.0125	0.75	0.882	-2.61 (inactive)	0.322	-0.0672
[N-]=[N+]=NCc1ccccc1C[C@]1(C(=O)NCC(O)CO)N=C(c2ccc(OCCCO)cc2)O[C@H]1c1ccccc1N=[N+]=[N-] (stereo not given in full)	1.55	0.459	-0.01	0.77	0.814	1.17	0.731	-0.5 (inactive)	0.575	-0.194
Cc1ccc(S[C@]2(C(=O)NC3CC3)CC(=O)N(Cc3ccccc3)[C@@H]2c2ccc(CO)cc2)cc1	0.462	-1.21	-0.118	-0.0824	-0.764	-0.419	0.0059	-1.17 (inactive)	0.135	-0.247
COc1ccc(CCN2C(=O)[C@@]3(Cc4ccccc42)c2ccccc2C(=O)N(Cc2ccccc2Cl)[C@H]3c2ccc(CO)cc2)cc1	0.451	-0.73	-0.0744	-0.249	-0.13	-0.221	0.834	-0.236 (inactive)	-0.285	-0.0994
O=C1C[C@]2(c3ccc([N+](=O)[O-])cc3)C(=O)N(CC(F)(F)F)c3cc(CO)ccc3[C@H]2N1CC12CC3CC(CC(C3)C1)C2	-0.127	0.0228	-0.101	0.0063	-0.284	-0.0962	0.988	-0.659 (inactive)	0.0443	-0.249
